# Assay results reported in publication PMC5540273 (PLoS ONE, 2017).
# Like-named read-outs stand apart in the source and are kept apart here.
# Columns and labels:
# DCAMKL2 = system: T1, DCAMKL2; details: concentration: 1 μM,replicates: in singlicate; n = 1
# T1 construct: gene DCLK2
# DCAMKL3 = system: T2, DCAMKL3; details: concentration: 1 μM,replicates: in singlicate; n = 1
# T2 construct: gene DCLK3
# DDR1 = details: concentration: 1 μM,replicates: in singlicate; n = 1
# DDR2 = details: concentration: 1 μM,replicates: in singlicate; n = 1
# DLK = system: T3, DLK; details: concentration: 1 μM,replicates: in singlicate; n = 1
# T3 construct: gene MAP3K12
# DMPK2 = system: T4, DMPK2; details: concentration: 1 μM,replicates: in singlicate; n = 1
# T4 construct: gene CDC42BPG
# DMPK = details: concentration: 1 μM,replicates: in singlicate; n = 1
# DRAK1 = system: T5, DRAK1; details: concentration: 1 μM,replicates: in singlicate; n = 1
# T5 construct: gene STK17A
# DRAK2 = system: T6, DRAK2; details: n = 1
# T6 construct: gene STK17B
# DYRK1A = details: concentration: 1 μM,replicates: in singlicate; n = 1
# DYRK1B = details: concentration: 1 μM,replicates: in singlicate; n = 1
# DYRK2 = details: concentration: 1 μM,replicates: in singlicate; n = 1
# EGFR = details: concentration: 1 μM,replicates: in singlicate; n = 1
# EIF2AK1 = details: concentration: 1 μM,replicates: in singlicate; n = 1
# EPHA1 = details: concentration: 1 μM,replicates: in singlicate; n = 1
# EPHA2 = details: concentration: 1 μM,replicates: in singlicate; n = 1
# EPHA3 = details: concentration: 1 μM,replicates: in singlicate; n = 1
# EPHA4 = details: concentration: 1 μM,replicates: in singlicate; n = 1
# EPHA5 = details: concentration: 1 μM,replicates: in singlicate; n = 1
# EPHA6 = details: concentration: 1 μM,replicates: in singlicate; n = 1
# [1] = concentration: 1 μM,replicates: in singlicate
# 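Also: KINOMEscan kinase panel screen.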
smiles,measurement,setting,value
Cc1cccc2c(-c3ccncc3)c(-c3ccc(F)cc3)nn12.Cl [GW461487],%Inh,DCAMKL2,0%
same,%Inh,DCAMKL3,0%
same,%Inh,DDR1,54%
same,%Inh,DDR2,41%
same,%Inh,DLK,27%
same,%Inh,DMPK2,43%
same,%Inh,DMPK,0%
same,%Inh,DRAK1,7%
same,%Inh,DRAK2; [1],0%
same,%Inh,DYRK1A,10%
same,%Inh,DYRK1B,0%
same,%Inh,DYRK2,10%
same,%Inh,EGFR,19%
same,%Inh,EIF2AK1,0%
same,%Inh,EPHA1,3%
same,%Inh,EPHA2,5%
same,%Inh,EPHA3,0%
same,%Inh,EPHA4,0%
same,%Inh,EPHA5,0%
same,%Inh,EPHA6,6%
Cc1ccn2nc(-c3ccc(F)cc3)c(-c3ccncc3)c2c1.Cl [GW457859],%Inh,DCAMKL2,0%
same,%Inh,DCAMKL3,0%
same,%Inh,DDR1,75%
same,%Inh,DDR2,82%
same,%Inh,DLK,44%
same,%Inh,DMPK2,75%
same,%Inh,DMPK,0%
same,%Inh,DRAK1,2%
same,%Inh,DRAK2; [1],0%
same,%Inh,DYRK1A,0%
same,%Inh,DYRK1B,10%
same,%Inh,DYRK2,0%
same,%Inh,EGFR,49%
same,%Inh,EIF2AK1,8%
same,%Inh,EPHA1,2%
same,%Inh,EPHA2,83%
same,%Inh,EPHA3,19%
same,%Inh,EPHA4,0%
same,%Inh,EPHA5,0%
same,%Inh,EPHA6,4%
Cc1ccc(CC(=O)N2CCc3cc(-c4cn(C)c5ncnc(N)c45)ccc32)cc1 [GSK2634758],%Inh,DCAMKL2,0%
same,%Inh,DCAMKL3,0%
same,%Inh,DDR1,61%
same,%Inh,DDR2,44%
same,%Inh,DLK,21%
same,%Inh,DMPK2,68%
same,%Inh,DMPK,15%
same,%Inh,DRAK1,0%
same,%Inh,DRAK2; [1],0%
same,%Inh,DYRK1A,0%
same,%Inh,DYRK1B,0%
same,%Inh,DYRK2,7%
same,%Inh,EGFR,27%
same,%Inh,EIF2AK1,46%
same,%Inh,EPHA1,0%
same,%Inh,EPHA2,2%
same,%Inh,EPHA3,0%
same,%Inh,EPHA4,0%
same,%Inh,EPHA5,0%
same,%Inh,EPHA6,0%
NC(=O)c1ccc(-c2cc3ncnc(SCC(=O)O)c3s2)cc1,%Inh,DCAMKL2,9%
same,%Inh,DCAMKL3,17%
same,%Inh,DDR1,0%
same,%Inh,DDR2,9%
same,%Inh,DLK,0%
same,%Inh,DMPK2,24%
same,%Inh,DMPK,0%
same,%Inh,DRAK1,98.3%
same,%Inh,DRAK2; [1],100%
same,%Inh,DYRK1A,94.8%
same,%Inh,DYRK1B,57%
same,%Inh,DYRK2,47%
same,%Inh,EGFR,0%
same,%Inh,EIF2AK1,0%
same,%Inh,EPHA1,0%
same,%Inh,EPHA2,0%
same,%Inh,EPHA3,0%
same,%Inh,EPHA4,17%
same,%Inh,EPHA5,0%
same,%Inh,EPHA6,21%
Cn1ccc2ncnc(Oc3ccc(NC(=O)Nc4cnn(C(C)(C)C)c4)c(Cl)c3)c21,%Inh,DCAMKL2,5%
same,%Inh,DCAMKL3,2%
same,%Inh,DDR1,100%
same,%Inh,DDR2,100%
same,%Inh,DLK,0%
same,%Inh,DMPK2,0%
same,%Inh,DMPK,15%
same,%Inh,DRAK1,0%
same,%Inh,DRAK2; [1],3%
same,%Inh,DYRK1A,11%
same,%Inh,DYRK1B,62%
same,%Inh,DYRK2,6%
same,%Inh,EGFR,25%
same,%Inh,EIF2AK1,0%
same,%Inh,EPHA1,0%
same,%Inh,EPHA2,22%
same,%Inh,EPHA3,54%
same,%Inh,EPHA4,23%
same,%Inh,EPHA5,18%
same,%Inh,EPHA6,89%
CN(c1cccc(CNc2nc(Nc3ccc4c(c3)CC(=O)N4)ncc2C(F)(F)F)c1)S(C)(=O)=O,%Inh,DCAMKL2,9%
same,%Inh,DCAMKL3,86%
same,%Inh,DDR1,43%
same,%Inh,DDR2,3%
same,%Inh,DLK,4%
same,%Inh,DMPK2,0%
same,%Inh,DMPK,0%
same,%Inh,DRAK1,99.4%
same,%Inh,DRAK2; [1],97.5%
same,%Inh,DYRK1A,74%
same,%Inh,DYRK1B,57%
same,%Inh,DYRK2,28%
same,%Inh,EGFR,3%
same,%Inh,EIF2AK1,0%
same,%Inh,EPHA1,3%
same,%Inh,EPHA2,0%
same,%Inh,EPHA3,22%
same,%Inh,EPHA4,1%
same,%Inh,EPHA5,0%
same,%Inh,EPHA6,0%
Cn1ccc2ncnc(Oc3ccc(NC(=O)Nc4cncc(C(F)(F)F)c4)c(Cl)c3)c21,%Inh,DCAMKL2,0%
same,%Inh,DCAMKL3,0%
same,%Inh,DDR1,100%
same,%Inh,DDR2,99.9%
same,%Inh,DLK,0%
same,%Inh,DMPK2,0%
same,%Inh,DMPK,0%
same,%Inh,DRAK1,0%
same,%Inh,DRAK2; [1],0%
same,%Inh,DYRK1A,0%
same,%Inh,DYRK1B,5%
same,%Inh,DYRK2,0%
same,%Inh,EGFR,0%
same,%Inh,EIF2AK1,0%
same,%Inh,EPHA1,17%
same,%Inh,EPHA2,81%
same,%Inh,EPHA3,92.5%
same,%Inh,EPHA4,57%
same,%Inh,EPHA5,45%
same,%Inh,EPHA6,97.5%
Cn1ccc2ncnc(Oc3ccc(NC(=O)Nc4cc(C(C)(C)C)on4)c(Cl)c3)c21,%Inh,DCAMKL2,15%
same,%Inh,DCAMKL3,0%
same,%Inh,DDR1,100%
same,%Inh,DDR2,99.4%
same,%Inh,DLK,0%
same,%Inh,DMPK2,6%
same,%Inh,DMPK,0%
same,%Inh,DRAK1,11%
same,%Inh,DRAK2; [1],35%
same,%Inh,DYRK1A,26%
same,%Inh,DYRK1B,39%
same,%Inh,DYRK2,23%
same,%Inh,EGFR,50%
same,%Inh,EIF2AK1,3%
same,%Inh,EPHA1,71%
same,%Inh,EPHA2,85%
same,%Inh,EPHA3,93.4%
same,%Inh,EPHA4,68%
same,%Inh,EPHA5,58%
same,%Inh,EPHA6,99.6%
O=c1[nH]cc(-c2ccc(O)cc2)c2sc(-c3ccncc3)cc12 [GSK1033723],%Inh,DCAMKL2,6%
same,%Inh,DCAMKL3,5%
same,%Inh,DDR1,0%
same,%Inh,DDR2,25%
same,%Inh,DLK,12%
same,%Inh,DMPK2,17%
same,%Inh,DMPK,78%
same,%Inh,DRAK1,31%
same,%Inh,DRAK2; [1],0%
same,%Inh,DYRK1A,90%
same,%Inh,DYRK1B,84%
same,%Inh,DYRK2,87%
same,%Inh,EGFR,32%
same,%Inh,EIF2AK1,12%
same,%Inh,EPHA1,8%
same,%Inh,EPHA2,10%
same,%Inh,EPHA3,0%
same,%Inh,EPHA4,10%
same,%Inh,EPHA5,0%
same,%Inh,EPHA6,6%
CC(=O)Nc1ccc(-c2cc3ncnc(SCC(=O)O)c3s2)cc1,%Inh,DCAMKL2,24%
same,%Inh,DCAMKL3,12%
same,%Inh,DDR1,0%
same,%Inh,DDR2,10%
same,%Inh,DLK,2%
same,%Inh,DMPK2,0%
same,%Inh,DMPK,7%
same,%Inh,DRAK1,97.9%
same,%Inh,DRAK2; 1 µM,100%
same,%Inh,DYRK1A,66%
same,%Inh,DYRK1B,22%
same,%Inh,DYRK2,39%
same,%Inh,EGFR,2%
same,%Inh,EIF2AK1,0%
same,%Inh,EPHA1,28%
same,%Inh,EPHA2,0%
same,%Inh,EPHA3,0%
same,%Inh,EPHA4,19%
same,%Inh,EPHA5,7%
same,%Inh,EPHA6,22%
